This is an account of results in PubChem BioAssay AID1851 (National Center for Advancing Translational Sciences (NCATS), 2009).

Structures are written as SMILES. In all, about 16,000 compounds went through this assay and about 5,100 (32%) were called active. Roughly 25% stayed inconclusive and do not appear here. Calls come from the whole dose curve; as a rule, active = well fitted curve in the direction sought with a large enough effect; inconclusive = small, poorly fitted or top-dose-only effect, or effect the other way; inactive = no such curve, though single readings can be large or run the other way. Some of the results follow.
% is set by controls: 0 for no effect and ±100 for the full control effect.

The target of the assay is Cytochrome P450 3A4 (Homo sapiens) (UniProt P08684). Kind of assay: Cytochrome panel assay with activity outcomes. To be noted: recombinant CYP, pro-luciferin dealkylation, luminescence, p450-cyp3a4; series mostly up to 57.1 µM.
Chain of Cytochrome P450 3A4 (Homo sapiens) (P08684 whole entry, looked up): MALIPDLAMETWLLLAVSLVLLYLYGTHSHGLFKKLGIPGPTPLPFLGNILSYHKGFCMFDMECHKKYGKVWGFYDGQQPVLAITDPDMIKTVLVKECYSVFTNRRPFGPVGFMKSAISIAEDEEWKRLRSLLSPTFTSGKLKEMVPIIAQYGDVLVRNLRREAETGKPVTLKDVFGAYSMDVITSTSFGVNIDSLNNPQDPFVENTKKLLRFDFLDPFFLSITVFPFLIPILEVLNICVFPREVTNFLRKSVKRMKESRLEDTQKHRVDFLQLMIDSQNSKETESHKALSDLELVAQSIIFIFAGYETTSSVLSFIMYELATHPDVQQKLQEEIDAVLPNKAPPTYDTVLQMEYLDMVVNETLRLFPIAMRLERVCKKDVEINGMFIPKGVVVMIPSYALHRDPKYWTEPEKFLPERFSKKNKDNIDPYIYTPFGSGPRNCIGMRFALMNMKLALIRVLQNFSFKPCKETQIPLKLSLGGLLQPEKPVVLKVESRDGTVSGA
For the molecule `CC(C)NC[C@H](O)c1ccc(NS(C)(=O)=O)cc1`, the AC50 (usually the concentration giving half of the maximal activity seen) was “inactive”. Same read-out and setting: the value for `CCOC(=O)C1=NOC(CNC(=O)C2=NOC(CNC(=O)c3c(-c4ccccc4Cl)noc3C)C2)C1` (stereo not given) was 12.6 µM (active); that for `COc1ccc(CNc2ncncc2-c2cccnc2)c(OC)c1` was 0.501 µM (active).

As to `COCCN(C(=O)c1ccco1)c1nnc(-c2ccc(OC)cc2)s1`, the activity, negative = inhibition is -28.3% [at 2.29 µM] (inactive). Turning to `COc1ccc2c(c1)c(CC(=O)O)c(C)n2C(=O)c1ccccc1`, the AC50 entry is “inactive”.

As for `CC1CCN(CCOc2cc(Cl)ccc2Cl)CC1`, the AC50 result is “inactive”.

As for `CN(C)c1ncc2nc(-c3ccccc3)c(=O)n(C3CC3)c2n1`, the AC50 result is “inactive”. With `CCNc1ncc2nc(-c3cccs3)c(=O)n(Cc3cccs3)c2n1`, the AC50 is 6.31 µM (active). As to `C=CCNC(=O)c1ccccc1Cl`, the AC50 result is “inactive”. `O=C(Nc1nnc(CCS(=O)(=O)c2ccc(Br)cc2)s1)c1ccc([N+](=O)[O-])cc1`: the activity, negative = inhibition was -8.9% [at 2.29 µM] (inactive). For `CC(C)(C)NC(=O)C(Cc1ccccc1)NS(=O)(=O)c1ccc2c(c1)CCC(=O)N2` (stereo not given), the AC50 is 3.16 µM (active).

Consider `O=C(O)C(=O)/C=C(\O)c1ccc(Br)cc1`, for which the activity, negative = inhibition is -7.81% [at 11.4 µM] (inactive). As for `COc1ccccc1-c1cncnc1NCc1cccs1`, the AC50 is 0.398 µM (active). Take `Cc1c(O)c(=O)n(-c2ccccc2)n1C`: the AC50 result is “inactive”.

On to `COc1ccc2[nH]c3cc4c(=O)c5cc(OC)ccc5[nH]c4cc3c(=O)c2c1`, for which the activity, negative = inhibition was -0.294% [at 11.4 µM] (inactive). As for `Cc1c(C#N)c(=O)oc2ccc3ccccc3c12`, the AC50 is 3.55 µM (active).

As for `Cc1ccccc1NC(=O)Cn1cnc2c1c(=O)n(C)c(=O)n2C`, the AC50 result was “inactive”.

As for `O=C(O)CN(CCN(CC(=O)O)CC(=O)O)CC(=O)O.[Mn]`, the activity, negative = inhibition was 1.35% [at 11.4 µM] (inactive).

For `CCOc1cc(/C=N/NC(=O)COc2cccc(C)c2)ccc1OC(=O)c1cccs1`, the AC50 is 14.1 µM (active).

Take `Cc1nnc(N(C)C(=O)c2ccccn2)s1`: the AC50 entry is “inactive”. On to `O=C1CCC(c2ccc(-n3ccnc3)cc2)=NN1`, for which the AC50 was 1.58 µM (active).

For `CCC(C)N1C(=O)S/C(=C/c2ccc(Sc3nc4ccccc4[nH]3)o2)C1=O` (stereo not given), the AC50 was 1.12 µM (active). `CCCOc1ccc(C(=O)NC(=S)Nc2nc3ccc(C)cc3s2)cc1`: the activity, negative = inhibition is 13.6% [at 2.29 µM] (inactive).

Take `OC[C@@H]1O[C@@H](n2cnc3c(NC4CCCC4)ncnc32)[C@H](O)[C@H]1O`: the AC50 result is “inactive”. As to `Cc1cccc2c1OCC/C2=N\NC(=O)COc1ccccc1`, the AC50 is 15.8 µM (active). For `O=S(=O)(c1ccccc1)N1CCC2(CCCN(c3cccc(-c4ccccc4)c3)C2)CC1`, the AC50 was 3.98 µM (active). For the molecule `COc1ccc(/C=C/C(=O)c2ccoc2)cc1`, the AC50 entry is “inactive”. Still for that read-out and setting: the value for `CC(C)=CCC/C(C)=C/CO/N=C1/C[C@@H](O)[C@@H](O)[C@@H]2[C@@H]3C(=O)N(Cc4ccc5c(c4)OCO5)C(=O)[C@H]3CC[C@H]12` was 1.58 µM (active).

As for `Cc1cc2nc([C@H](C)C(=O)c3ccc(Cl)cc3)c(=O)[nH]c2cc1C`, the activity, negative = inhibition was -25.9% [at 11.4 µM] (inactive). Consider `O=C(c1cccc(F)c1)N1CCC[C@@]2(CCN(c3cccc(-c4ccccc4)c3)C2)C1`, for which the AC50 is 7.94 µM (active).

With `CS(=O)(=O)Nc1cccc(-c2nccc(-n3ccnc3)n2)c1`, the AC50 is 1.58 µM (active).

On to `CCc1c(C)c(C#N)c2nc3ccccc3n2c1Nc1c(C)n(C)n(-c2ccccc2)c1=O`, for which the AC50 was 7.94 µM (active).

For `CCO[P@]1(=O)OC[C@@H]2O[C@H](n3cnc4c(N)ncnc43)[C@H](O)[C@@H]2O1`, the activity, negative = inhibition is 7.34% [at 11.4 µM] (inactive). `COc1ccc(CN2CCN(C(=O)CC(C)C)CC2)c(OC)c1OC`: the AC50 result is “inactive”. On to `CC(C)N(CCNC(=O)C1CCC(=O)N1Cc1ccc(F)cc1)Cc1ccccc1` (stereo not given), for which the AC50 entry is “inactive”.

Consider `CCN(CC)CCN1C(=O)c2cccc3cc(N)cc(c23)C1=O`, for which the activity, negative = inhibition was -14.7% [at 11.4 µM] (inactive).

Consider `O=C(O)CSc1cc(C(F)(F)F)nc(-c2ccccn2)n1`, for which the AC50 entry is “inactive”. Still for that read-out and setting: the value for `CO[C@]1(NC(=O)CSCC#N)C(=O)N2C(C(=O)O)=C(CSc3nnnn3C)CS[C@H]21` was “inactive”.

Take `N#Cc1cccc(-c2nccc(NCc3ccccc3)n2)c1`: the concentration at half-maximal activity (AC50) was 12.6 µM (active). Regarding `CCN1CCC[C@@H]1CNC(=O)c1cc(S(N)(=O)=O)ccc1OC`, the AC50 entry is “inactive”. For the molecule `CCCCCCc1nc2ccccc2c(=O)n1NC(=O)c1c(O)c2c(n(CC(C)C)c1=O)CCCC2`, the activity, negative = inhibition was 10% [at 2.29 µM] (inactive). As to `CCN1CCN(CCCNC(=O)C(NC(=O)C2CCC(C)CC2)C(C)C)CC1` (stereo not given), the AC50 result was “inactive”. On to `COc1cccc(/C=N/NC(=O)c2cc(-c3cccn3C)n[nH]2)c1`, for which the activity, negative = inhibition is -9.54% [at 2.29 µM] (inactive). On to `NCCCC(=O)O`, for which the AC50 result was “inactive”. Still for that read-out and setting: in the case of `Cc1ccccc1-c1cncnc1NC1CCNCC1` it was 15.8 µM (active). As to `CCC(=O)N1CCc2cc(S(=O)(=O)NC(C(=O)NCc3ccc(F)cc3)C(C)C)ccc21` (stereo not given), the AC50 is 7.08 µM (active).

In the case of `CCCCOC(=O)CCc1c(C)[nH]c(=O)c(C#N)c1C`, the AC50 entry is “inactive”. `CC(=O)NCCNc1nc(-c2ccccc2C)nc2ccccc12`: the AC50 was 5.01 µM (active). Still for that read-out and setting: the value for `CC(=O)Nc1ccc(NC2=Nc3ccccc3N3C2=Nc2c(c(C)nn2-c2ccccc2)C3c2ccccc2)cc1` (stereo not given) was “inactive”; that for `CCCCNC(=O)NC1C(NC(=O)NCCCC)N(C)C(=O)N1C` (stereo not given) was “inactive”; that for `Cc1nn(-c2ccccc2)c(-c2ccccc2)c1C(=O)O` was “inactive”. Regarding `OC[C@@H](O)[C@@H](O)[C@@H](O)[C@@H](O)c1nc2ccc(Cl)cc2[nH]1`, the activity, negative = inhibition was -5.7% [at 11.4 µM] (inactive). On to `CC(C)NCCOCCSc1ccc(Cl)cc1`, for which the AC50 result was “inactive”. Regarding `COc1ccccc1-c1ccc2ncnc(N3CCOCC3)c2c1`, the AC50 was 6.31 µM (active). Take `COc1ccc(CC(=O)Nc2cccc(/C(C)=N/NC(=O)c3cccc([N+](=O)[O-])c3)c2)cc1`: the AC50 is 2 µM (active).

As to `O[C@H](C[C@@H]1CCCCN1)c1ccc2c(c1)oc1ccccc12`, the activity, negative = inhibition is -5% [at 11.4 µM] (inactive). On to `C=CC1=C[C@@H](O)C2OC2C12OCCCO2` (stereo not given in full), for which the activity, negative = inhibition was -4.04% [at 11.4 µM] (inactive).

For `NC(=O)/C(=C\c1ccncc1)c1cccc2ccccc12`, the AC50 is 3.16 µM (active). Still for that read-out and setting: the value for `CC(C)OC(=O)c1cc2c(OC[C@@H](O)CNC(C)(C)C)cccc2[nH]1` was “inactive”. `O=C1c2ccccc2C(=O)N1CC1c2ccccc2CCN1S(=O)(=O)c1ccccc1` (stereo not given): the AC50 was 2 µM (active).

Turning to `Nc1c(N=Nc2cccc(Cl)c2)c(=O)[nH]n1-c1ccccc1`, the activity, negative = inhibition was -21.9% [at 2.29 µM] (inactive). For `Cc1nc2ccccc2nc(C)c1=NO`, the AC50 entry was “inactive”.

Consider `COc1cc(/C=C(\C#N)c2nc3c(s2)CC(C)CC3)ccc1O` (stereo not given), for which the AC50 is 25.1 µM (active). As for `C[C@@H](C(=O)Nc1ccc2ccccc2c1)[C@@H]1C[C@@]1(C)[C@@H](NC(=O)OCc1ccccc1)c1ccccc1`, the AC50 was 7.94 µM (active).

`O=C(CCCCC(=O)Nc1c(I)cc(I)c(C(=O)O)c1I)Nc1c(I)cc(I)c(C(=O)O)c1I`: the AC50 entry is “inactive”. Regarding `c1cc(-c2sc(-c3ccncc3)c(-c3ccncc3)c2-c2ccncc2)ccn1`, the AC50 is 0.316 µM (active). With `COc1cc(S(C)=O)ccc1-c1nc2ncccc2[nH]1` (stereo not given), the AC50 result is “inactive”. On to `Cc1nn(CCc2n[nH]c(=S)n2-c2ccc(F)c(Cl)c2)c(C)c1[N+](=O)[O-]`, for which the AC50 is 3.16 µM (active). In the case of `CCN(C(=O)c1cnc(N2CCN(c3ncccn3)CC2)c2ccccc12)c1cccc(Cl)c1`, the AC50 was 6.31 µM (active).

For `COCCNc1ncnc2ccc(-c3cccnc3)cc12`, the AC50 was 10 µM (active).

Consider `CN(C)C(=O)c1ccc(-c2cncnc2NCc2cccnc2)cc1`, for which the AC50 was 5.01 µM (active). Turning to `O=C(c1cc(C(F)(F)F)cc(C(F)(F)F)c1)N1CCC[C@@]2(CCN(c3ccccn3)C2)C1`, the AC50 was 3.98 µM (active). The same measure, in the same setting: in the case of `CC[C@]1(O)C[C@H]2CN(CCc3c([nH]c4ccccc34)[C@](C(=O)OC)(c3cc4c(cc3OC)N(C=O)[C@H]3[C@@](O)(C(=O)OC)[C@H](OC(C)=O)[C@@]5(CC)C=CCN6CC[C@]43[C@H]65)C2)C1` it was 3.98 µM (active). Regarding `CC(C)(SCc1ccccc1)[C@H](N)C(=O)O`, the activity, negative = inhibition is -12.3% [at 11.4 µM] (inactive). In the case of `S=c1[nH]nc(CCc2ccccc2)n1Cc1ccccc1`, the AC50 was 7.94 µM (active).

`O=C(O)[C@@H]1[C@@H](C(=O)Nc2ncccn2)[C@@H]2C=C[C@@H]1O2`: the activity, negative = inhibition was -13% [at 11.4 µM] (inactive). On to `O=C(NCC1CCCO1)c1ccc(CS(=O)(=O)Cc2ccc(F)cc2)o1` (stereo not given), for which the AC50 result is “inactive”.

Turning to `O=C(Nc1cccnc1)c1ccc(COc2cc(Cl)ccc2Cl)o1`, the AC50 is 4.47 µM (active). For the molecule `O=C(c1cnccn1)N1CCC[C@@]2(CCN(c3ccccc3)C2)C1`, the AC50 is 7.94 µM (active). Consider `CC(C)On1c(SC(C)C)nc2ccccc2c1=O`, for which the activity, negative = inhibition is 22.8% [at 11.4 µM] (inactive). Turning to `O=C(O)/C=C\C=C/c1ccc2c(c1)OCO2`, the activity, negative = inhibition is -6.19% [at 11.4 µM] (inactive).

For the molecule `NC1(C(=O)O)C[C@H](C(=O)O)[C@H](C(=O)O)C1` (stereo not given in full), the AC50 entry is “inactive”. `CCOC(=O)c1c(NC(C)=O)sc2c(OC)cccc12`: the AC50 is 2 µM (active). With `Clc1ccc2c(c1)C=Nc1c(NCc3ccccc3)ncnc1O2`, the AC50 result was “inactive”. Take `CC(=O)N1CCC2(CC1)CN(c1ccccc1)C2`: the AC50 entry is “inactive”. Still for that read-out and setting: in the case of `O=C(c1csnn1)N1CCC2(CCCN(Cc3ccccc3)C2)CC1` it was “inactive”; in that of `c1ccc(CNc2ccnc(-c3cccnc3)n2)cc1`, 0.631 µM (active). Still for that read-out and setting: the value for `CCCN(CCO)Cc1ccc(F)c(Br)c1` was “inactive”. In the case of `CC(C)Cn1c(C(C)C)nc([N+](=O)[O-])c1S(=O)(=O)c1ccc(F)cc1`, the AC50 was 4.47 µM (active). For `COC(=O)C/C=C\[C@@H](C)[C@@H](/C=N\O[C@@H](C)c1cc(-c2c(C)cc(C)cc2C)no1)OC`, the activity, negative = inhibition is -76.7% [at 11.4 µM] (inactive). For the molecule `COC(=O)/C=C\CCc1coc(/C=C\CNC(=O)OC)n1`, the activity, negative = inhibition is -19.3% [at 11.4 µM] (inactive). As to `CCOC(=O)CSC1=C(C#N)C(c2sccc2C)C(C(C)=O)=C(C)N1` (stereo not given), the activity, negative = inhibition is 19% [at 2.29 µM] (inactive). Regarding `CCCN1C(=O)/C(=C/c2ccc(C)s2)SC1=Nc1ccc(OC)cc1`, the concentration at half-maximal activity (AC50) is 14.1 µM (active). Take `CC(C)C(=O)Nc1ccc(NC(=O)c2cccnc2)cn1`: the AC50 entry was “inactive”. In the case of `CC(C)(N=NC(C)(C)C1=NCCN1)C1=NCCN1`, the activity, negative = inhibition was -8.65% [at 11.4 µM] (inactive).
